# Experimental data: PMC11062922 (Nature Chemical Biology, 2023)
# Where two headings read alike, the source gives them in different places.
# Tests used:
# Set-up in all cases: species or system human, MV4-11 + K-562 + COLO205 + SK-N-BE2 + OVCAR-8
# [1] = tested on: CSNK1A1; details: read-out: apparent Kd, n = 1
# [2] = tested on: PRKX; details: read-out: apparent Kd; compound concentrations: 100 nM and 1000 nM (sheet 'Samples'), CATDS: 4.4311971030028298E-2; n = 1
# [3] = tested on: ROCK2; details: read-out: apparent Kd, n = 1
# [4] = tested on: ADCK1; details: read-out: apparent Kd, n = 1
# [5] = tested on: CSNK1E; details: read-out: apparent Kd, n = 1
# [6] = tested on: MAPK10; details: read-out: apparent Kd, n = 1
# [7] = tested on: MAPK8; details: read-out: apparent Kd, n = 1
# [8] = tested on: RIOK2; details: read-out: apparent Kd, n = 1
# [9] = tested on: YES1; details: read-out: apparent Kd; compound concentrations:100 nM and 1000 nM (sheet 'Samples'); n = 1
# [10] = tested on: STK16; details: read-out: apparent Kd, n = 1
# [11] = tested on: EPHA2; details: read-out: apparent Kd; compound concentrations:100 nM and 1000 nM (sheet 'Samples'); n = 1
# [12] = tested on: PTK6; details: read-out: apparent Kd; compound concentrations:100 nM and 1000 nM (sheet 'Samples'); n = 1
# [13] = tested on: CDK17; details: read-out: apparent Kd, n = 1
# [14] = tested on: STK3; details: read-out: apparent Kd, n = 1
# [15] = tested on: TNIK; details: read-out: apparent Kd, n = 1
# [16] = tested on: PHKG2; details: read-out: apparent Kd; compound concentrations:100 nM and 1000 nM (sheet 'Samples'); n = 1
# [17] = compound concentrations:100 nM and 1000 nM (sheet 'Samples')
structure (smiles),measurement,setting,value
NCC(NC(=O)c1cc(-c2cn[nH]c2)c(-c2ccnc3[nH]ccc23)s1)c1ccccc1.NCC(NC(=O)c1cc(-c2cn[nH]c2)c(-c2ccnc3[nH]ccc23)s1)c1ccccc1.O=C(O)C(F)(F)F.O=C(O)C(F)(F)F (centres unmarked) [GSK1325775A],potency estimated from few doses,"[1]; compound concentrations: 100 nM and 1000 nM (sheet 'Samples'), CATDS: 3.28567634973949E-2",1500 nM
same,potency estimated from few doses,[2],641 nM
same,potency estimated from few doses,"[3]; compound concentrations: 100 nM and 1000 nM (sheet 'Samples'), CATDS: 0.17011597804612999",47.4 nM
c1cnn2ncc(-c3ccnc(Nc4ccc5c(c4)OCCO5)n3)c2c1 [GW806290X],potency estimated from few doses,"[4]; compound concentrations: 100 nM and 1000 nM (sheet 'Samples'), CATDS: 2.0516224728304101E-2",1820 nM
same,potency estimated from few doses,"[1]; compound concentrations: 100 nM and 1000 nM (sheet 'Samples'), CATDS: 2.11429118311642E-2",1620 nM
same,potency estimated from few doses,"[5]; compound concentrations: 100 nM and 1000 nM (sheet 'Samples'), CATDS: 2.4076386460309102E-2",1050 nM
same,potency estimated from few doses,"[6]; compound concentrations: 100 nM and 1000 nM (sheet 'Samples'), CATDS: 2.29064571505532E-2",1230 nM
same,potency estimated from few doses,"[7]; compound concentrations: 100 nM and 1000 nM (sheet 'Samples'), CATDS: 3.07479356857355E-2",532 nM
same,potency estimated from few doses,"[8]; compound concentrations: 100 nM and 1000 nM (sheet 'Samples'), CATDS: 4.9537974032322102E-2",183 nM
CS(=O)(=O)Nc1ccc(-c2ccnc3[nH]ccc23)cc1 [GSK993273A],potency estimated from few doses,[8]; [17],1670 nM
CNc1cc(-c2ccc3c(N)n[nH]c3c2)nc(N)n1 [GSK2224810A],potency estimated from few doses,[1]; [17],2450 nM
same,potency estimated from few doses,[9],1160 nM
CC(C)Oc1ccc2c(-c3ccnc(Nc4ccc(N5CCN(C)CC5)cc4)n3)cnn2n1 [GW696155X],potency estimated from few doses,[4]; [17],44.9 nM
same,potency estimated from few doses,[6]; [17],1250 nM
same,potency estimated from few doses,[7]; [17],352 nM
same,potency estimated from few doses,[10]; [17],39.2 nM
CS(=O)(=O)CCn1c(=O)c(Oc2ccc(F)cc2F)cc2cnc(NC3CCOCC3)nc21 [RO5027956-000],potency estimated from few doses,[11],1060 nM
same,potency estimated from few doses,[6]; [17],127 nM
same,potency estimated from few doses,[7]; [17],1130 nM
same,potency estimated from few doses,[12],1310 nM
NS(=O)(=O)c1ccc(NC=C2C(=O)Nc3ccc4ncsc4c32)cc1 [GW589933X],potency estimated from few doses,"[13]; compound concentrations: 100 nM and 1000 nM (sheet 'Samples'), CATDS: 2.5834512792532401E-2",479 nM
same,potency estimated from few doses,"[5]; compound concentrations: 100 nM and 1000 nM (sheet 'Samples'), CATDS: 1.7679596648165999E-2",1500 nM
same,potency estimated from few doses,"[14]; compound concentrations: 100 nM and 1000 nM (sheet 'Samples'), CATDS: 3.1819272048607197E-2",295 nM
same,potency estimated from few doses,"[15]; compound concentrations: 100 nM and 1000 nM (sheet 'Samples'), CATDS: 5.8590994029209698E-2",89.2 nM
Cc1occc1-c1nc(N)c(OC[C@@H](N)Cc2c[nH]c3ccccc23)cc1-c1cc2c(C)n[nH]c2cn1 [GSK1660450B],potency estimated from few doses,[5]; [17],144 nM
same,potency estimated from few doses,[14]; [17],93.5 nM
same,potency estimated from few doses,[15]; [17],696 nM
Nc1nc(-c2ccc3c(N)n[nH]c3c2)cc(N2CCCC(NC(=O)c3ccccc3)C2)n1 (centres unmarked) [GSK2286775B],potency estimated from few doses,[8]; [17],1860 nM
COc1cccc(C2=C(c3c(C)n(C)c4ccccc34)C(=O)NC2=O)c1 [RO3300167-000],potency estimated from few doses,"[14]; compound concentrations: 100 nM and 1000 nM (sheet 'Samples'), CATDS: 0.106754068539186",824 nM
CCn1c(-c2nonc2N)nc2cncc(Br)c21 [SB-738004],potency estimated from few doses,[3]; [17],84.1 nM
CC(C)N1CC(=O)N(C)c2cnc(Nc3cccc(S(=O)(=O)CCN4CCOCC4)c3)nc21 [BI00009348],potency estimated from few doses,"[10]; compound concentrations: 100 nM and 1000 nM (sheet 'Samples'), CATDS: 5.8221493759355002E-2",1180 nM
Cc1cc(NC(=O)c2cccc(NC(=O)/C=C/CN(C)C)c2)ccc1Nc1nccc(-c2cccnc2)n1 [JNK-IN-7],potency estimated from few doses,[5]; [17],2010 nM
same,potency estimated from few doses,"[7]; compound concentrations: 100 nM and 1000 nM (sheet 'Samples'), CATDS: 0.361738634517147",10.7 nM
same,potency estimated from few doses,[8]; [17],720 nM
NS(=O)(=O)c1ccc(N/N=C2\C(=O)Nc3ccc4ncccc4c32)cc1 [GW305178X],potency estimated from few doses,"[13]; compound concentrations: 100 nM and 1000 nM (sheet 'Samples'), CATDS: 6.1858788217922803E-2",544 nM
same,potency estimated from few doses,"[14]; compound concentrations: 100 nM and 1000 nM (sheet 'Samples'), CATDS: 4.2852870715448799E-2",1580 nM
COc1cc[nH]c1/C=C1\C(=O)Nc2ccc(F)c(C#C[C@@H](O)[C@@H](N)[C@@H](C)O)c21 [RO0283120-000],potency estimated from few doses,[13]; [17],774 nM
same,potency estimated from few doses,[6]; [17],654 nM
same,potency estimated from few doses,[7]; [17],942 nM
same,potency estimated from few doses,[16],669 nM
same,potency estimated from few doses,[10]; [17],1230 nM
same,potency estimated from few doses,[14]; [17],680 nM
CNCC1CCn2c(c(C3=C(c4cn(C)c5ccccc45)C(=O)NC3=O)c3ccccc32)C1 (centres unmarked) [RO0318676-000],potency estimated from few doses,"[13]; compound concentrations: 100 nM and 1000 nM (sheet 'Samples'), CATDS: 2.8092729884281801E-2",1740 nM
NS(=O)(=O)c1ccc(N/N=C2\C(=O)Nc3ccc(-c4cnco4)cc32)cc1 [GW276655_KCGS],potency estimated from few doses,[15]; [17],1940 nM
